We go through twelve molecules from PubChem BioAssay (NCATS).

Molecules are shown by their SMILES. Records with an inconclusive call do not appear. Calls of active or inactive are those of the source. The call rests on the fitted dose curve; in most records, active means well fitted inhibition curve with a large enough effect; inconclusive means small, poorly fitted or top-dose-only effect; inactive means no such curve, though single readings can be large or run the other way.
Potency means the concentration at half of the fitted maximal effect.

The experiment in a line: S16 Schwann cell PMP22 intronic element firefly luciferase assay (AID 624032). Further: nearly all actives have a fitted effect of over 30% in size. The settings on record: S16 rat Schwann cells, PMP22 element FLuc, 24 h; series mostly up to 57.5 µM; activity change, negative = inhibition: at the top concentration. The text has this:
Charcot-Marie-Tooth-Association [CMTA]
National Center for Advancing Translational Sciences [NCATS]
Charcot-Marie-Tooth (CMT) disease was first characterized by Jean-Martin Charcot and Pierre Marie in France and, independently, by Howard Henry Tooth in England in 1886. CMT is one of the most common inherited neurological diseases, affecting approximately 1 in 2,500 Americans. […] The most prevalent type of CMT is known as CMT1A and caused by a duplication of the PMP22 gene which leads to over-expression of this protein. PMP22 is a glycosylated intrinsic membrane protein accounting for 2-5% of the myelin protein content, and its over-expression results in demyelination and subsequently axonal loss.
A pair of cellular transcription-based assays was developed in the S16 rat Schwann cell lines (Hai, M., et al., 2002) stably transfected with orthogonal reporters - firefly luciferase (Fluc) and beta-lactamase (beta-Lac) - whose expression is driven by an intronic regulatory element of the PMP22 gene (Jones, E.A., et al., 2011) to recapitulate endogenous expression of PMP22. The current assay employs Fluc to report on PMP22 expression. A comprehensive library of approved drugs, the NCGC Pharmaceutical Collection (Huang, R., et al., 2011), was screened in the cross-validating platform of the orthogonal reporter assays to identify drug modulators inhibitory towards PMP22 expression.
A set of counter-screens was devised to address non-specific activity of the library. An ATP-dependent CellTiter-Glo assay (developed by Promega Corp) was utilized to control cell viability. In addition, biochemical Fluc enzyme assay was performed to assess direct inhibition of the Fluc enzymatic activity.
Hai, M., Muja, N., DeVries, G.H., Quarles, R.H. and Patel, P.I. Comparative analysis of Schwann cell lines as model systems for myelin gene transcription studies. J Neurosci Res, 2002. 69(4): pp 497-508
Huang, R., Southall, N., Wang, Y., Yasgar A., Shinn P., Jadhav, A. , Nguyen, D.-T. and Austin, C.P., The NCGC pharmaceutical collection: a comprehensive resource of clinically approved drugs enabling repurposing and chemical genomics. Sci Transl Med, 2011. 3(80): p. 80ps16.
S16 Schwann cell PMP22 intronic element firefly luciferase assay
The FLuc-expressing S16 cells were seeded in white solid 1536-well plates at between 500-750 cells/4uL in DMEM medium containing 10% FBS, w/o phenol red. After overnight incubation at 37 degree Celsius/5% C02, 23 nL of compounds or DMSO were delivered to each well using a pin tool, followed by 24h-incubation at 37 degree Celsius/5% C02. Then 4 uL ONE-Glo luminescent substrate mix (Promega) was added to each well. Luminescence was measured on a ViewLux plate reader (Perkin Elmer). The % activity was determined by normalizing to the average readings of PTC124 (a positive control) - treated cells relative to DMSO-treated cells (0% Activity). The concentration-effect curves were then classified based on curve quality (r2), response magnitude and degree of measured activity.
Regarding `O=C(O)c1nc(=O)[nH]c(=O)[nH]1`, the Potency is 16.1 µM (active). Consider `CS(=O)(=O)c1ccc(C2=C(c3ccccc3)C(=O)OC2)cc1`, for which the “activity change, negative = inhibition” value was -29.2% (inactive). Still for that read-out and setting: to `C=C1c2cccc(O)c2C(O)=C2C(=O)[C@@]3(O)C(O)=C(C(N)=O)C(=O)[C@@H](N(C)C)[C@@H]3[C@@H](O)[C@H]12` belongs -11.6% [at 25.7 µM] (inactive). Turning to `COc1c(C)c2c(c(O)c1CC=C(C)CCC(=O)OCCN1CCOCC1)C(=O)OC2`, the Potency is 5.1 µM (active). In the case of `N#CC(c1ccc(Cl)cc1)c1c(Cl)cc(-n2ncc(=O)[nH]c2=O)cc1Cl` (configuration not stated), the “activity change, negative = inhibition” value was 23% (inactive). Still for that read-out and setting: under `N#Cc1c(N(CC(=O)O)CC(=O)O)sc(C(=O)O)c1CC(=O)O` stands 9.97% (inactive); under `CN1CCN2c3ncccc3Cc3ccccc3C2C1` (configuration not stated), -3.51% (inactive). With `Clc1ccc(COC(Cn2ccnc2)c2ccc(Cl)cc2Cl)c(Cl)c1` (configuration not stated), the Potency was 8.7 µM (active). For the molecule `COc1ccnc(CS(=O)c2nc3ccc(OC(F)F)cc3[nH]2)c1OC` (configuration not stated), the “activity change, negative = inhibition” value is -2.95% (inactive). Same read-out and setting: under `COc1cc2c(cc1OC)CC(=O)N(CCCN(C)C[C@H]1Cc3cc(OC)c(OC)cc31)CC2` stands -12.6% (inactive). Regarding `CC(C)CN(C[C@@H](O)[C@H](Cc1ccccc1)NC(=O)O[C@H]1CO[C@H]2OCC[C@H]21)S(=O)(=O)c1ccc(N)cc1`, the “activity change, negative = inhibition” value is -7.57% (inactive).

Take `NCC1CCC(C(=O)O)CC1` (configuration not stated): the “activity change, negative = inhibition” value was -8.89% [at 25.7 µM] (inactive).
